Measured values: PubChem BioAssay AID485317 (Broad Institute, 2010)
About 11,000 (3.8%) of roughly 290,000 compounds were called active. The sample holds actives, similar compounds and a random draw of the others, so the mix is not that of the screen. A number with no mark means an inactive call.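 Rule for the calls: active = mean replicate inhibition above about 79%, with every replicate also reaching it (limit read from the data); inconclusive = only one of the two criteria met; inactive = mean below limit and not every replicate reaching it.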

Biological target: FAD-linked sulfhydryl oxidase ALR (Homo sapiens) (UniProt P55789)
Test: inhibitors of human ALR sulfhydryl oxidase, primary screen, biochemical, H2O2 detection, HRP-luminol luminescence, single point (AID 485317)
Details: purified ALR, DTT oxidation, hits give high values, concentration not given here

FAD-linked sulfhydryl oxidase ALR (Homo sapiens), sequence (P55789 whole entry, looked up): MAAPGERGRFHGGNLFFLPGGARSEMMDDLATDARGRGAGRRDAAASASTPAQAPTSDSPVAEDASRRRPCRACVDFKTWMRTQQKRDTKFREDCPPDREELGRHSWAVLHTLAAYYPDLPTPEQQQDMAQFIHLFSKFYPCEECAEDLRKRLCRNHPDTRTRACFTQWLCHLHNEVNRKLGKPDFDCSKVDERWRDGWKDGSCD

In order of falling inhibition:
1. COc1cc(/C=N/Nc2nc3ccccc3s2)ccc1O  46.3%
2. CC1O[C@@H](OC2C(O)C(C)O[C@H](OC(=O)[C@]34CCC(C)(C)C[C@H]3C3=CCC5[C@@]6(C)CC(O)C(O[C@@H]7OC(CO)C(O)[C@@H](O)[C@@H]7O)[C@@](C)(C(=O)O)C6CC[C@@]5(C)[C@]3(CO)CC4)C2O[C@H]2OC(C)[C@@H](O[C@@H]3OCC(O[C@@H]4OC(CO)C(O)[C@H](O)C4O)[C@@H](O)[C@@H]3O)[C@H](O)C2O)C(O)C(O)C1O (some centres not stated)  22.9%
3. CCC(CO)Oc1cc(NCc2ccccc2)c2ncn(C3CCCC3)c2c1 (configuration not stated)  15.4%
4. COc1ccccc1C(=O)OCC(=O)Nc1cccc(S(=O)(=O)NC2=NCCCCC2)c1  14.6%
5. CCOC(=O)c1c(-c2ccccc2)oc2cc(Br)c(O)cc12  13.2%
6. C=CC[C@@H](CC(=O)N[C@H](CO)Cc1ccccc1)C(=O)N[C@@H](COC(=O)[C@@H](CC=C)Cc1ccc(F)cc1)Cc1c[nH]c2ccccc12  10.3%
7. Cc1ccc(Nc2nnc(SC(C)C(=O)NC3CC3)s2)cc1 (configuration not stated)  7.72%
8. COc1cccc(OC)c1C(=O)N1CCN(Cc2cccnc2)CC1  6.59%
9. COc1ccccc1C(=O)Nc1ccccc1C(=O)Nc1ccccc1  4.88%
10. CSc1ccc(/C=C2\NC(=O)NC2=O)cc1  4.58%
11. CCNc1nc(N)nc(-c2cc(Cl)ccc2OC)n1  4.24%
12. C=C1CCC(N(O)c2cc(C)on2)C(=C)CCC2C1CC2(C)C (configuration not stated)  4.12%
13. COC(=O)C1=C(C)N(c2ccc(Br)cc2)C(=O)/C1=C\c1ccco1  3.31%
14. CCOC(=O)c1c(N)nn(C(=O)c2ccccc2)c1-c1ccccc1  3.16%
15. COc1ccccc1/C=N/Nc1nc(C)c(C(C)=O)s1  3.01%
16. COc1ccc(CNC(=O)COC(=O)c2sccc2C)cc1OC  2.29%
17. O=C(CCCN1C(=O)/C(=C\c2ccccc2)SC1=S)Nc1ccccc1O  1.84%
18. CCOc1ccc(C(=O)NCC(=O)N2CCN(c3ccc(C(F)(F)F)cn3)CC2)cc1  1.77%
19. O=C(COC(=O)C1(c2ccc(F)cc2)CCCC1)N1CCNC1=O  1.5%
20. CCOc1ccc(C(=O)Nc2ccc(S(=O)(=O)NCC3CCCO3)cc2)cc1OCC (configuration not stated)  1.23%
21. CCOc1ccccc1Nc1nnc(SCC(=O)NCC2CCCO2)s1 (configuration not stated)  1.03%
22. Cc1ccc2c(c1)NC(=O)[C@@]1(C)[C@@H](c3ccccc3)[C@H]3COc4ccc(Cl)cc4[C@@H]3N1C2=O  0.863%
23. O=C(C[C@H]1C/C=C\C[C@@H](NC(=O)OCC2c3ccccc3-c3ccccc32)C(=O)O[C@@H](c2ccccc2)CNC1=O)N[C@H](CO)Cc1ccccc1  0.728%
24. CC(=O)Nc1ccc(NC(=O)COC(=O)c2ccccc2C(=O)c2ccccc2)cc1  0.353%
25. CCCCn1nc(C(=O)Nc2cccc(C(=O)NC3CC3)c2)c2ccccc2c1=O  -0.223%
26. O=C(CN1C(=O)NC2(CCCC2)C1=O)OCCOc1ccc(F)cc1  -0.86%
27. CC(=O)Nc1ccc(-c2nc3ccccc3o2)cc1  -1.09%
28. COc1ccccc1C(=O)NCCC(=O)N(C)Cc1cccnc1  -1.19%
29. COc1ccc(S(=O)(=O)N2CCCCCC2)cc1C(=O)N(C)Cc1cccc(OC)c1OC  -1.21%
30. CCn1c2ccccc2c2cc(NC(=O)C/C(C)=N/NC(=O)c3ccccc3N)ccc21  -1.26%
31. CCOC(=O)c1sc(N)c(C#N)c1COC(=O)C1=COCCO1  -1.4%
32. Cc1cccc(N=C2NC(=O)/C(=C/c3cn(C)c4ccccc34)S2)c1  -1.56%
33. CCOC(=O)C1=C(COC(=O)[C@H](C)NS(=O)(=O)c2ccccc2F)NC(=O)NC1C (some centres not stated)  -1.62%
34. COC(=O)c1ccc(C)c(NC(=O)Cn2c(C)csc2=O)c1  -1.89%
35. COc1ccccc1C(=O)Nc1ccc(Nc2ccccc2)cc1  -2.18%
36. COc1ccccc1C(CNC(=O)c1cccc(NS(=O)(=O)c2ccc(Br)cc2)c1)N(C)C (configuration not stated)  -2.7%
37. CN(CC(=O)Nc1ccc(Cl)cc1)C(=O)c1ccc(COc2ccccc2)cc1  -2.8%
38. CCOC(=O)CSc1ccccn1  -2.85%
39. CC(C)NC(=O)Nc1cccc2c1O[C@@H](CN(C)S(=O)(=O)c1ccc(F)cc1)[C@@H](C)CN([C@H](C)CO)C2=O  -3.22%
40. Cc1cccc(NC(=O)c2sc(-c3ccccc3)nc2-c2ccc([N+](=O)[O-])cc2)c1  -3.26%
41. O=C(CN1C(=O)NC2(CCOc3ccccc32)C1=O)NCc1ccc(F)cc1 (configuration not stated)  -3.27%
42. CC1CC1C(=O)OCC(=O)Nc1cccc(F)c1 (configuration not stated)  -3.36%
43. OCc1ccc(-c2ccccc2)c(-c2ccccc2)c1  -3.81%
44. COc1ccc(/C=C2\SC(=O)N(CCC(=O)NCCCn3ccnc3)C2=O)cc1  -4.29%
45. Cc1[nH]c2ccccc2c1/C=N/NC(=O)CNC(=O)c1ccc2c(c1)OCO2  -4.62%
46. O=C1COc2ccc(C(=O)COC(=O)c3ccccc3Cl)cc2N1  -5.15%
47. Cc1ccc(-c2cc(C(=O)N/N=C/C=C/c3ccco3)c3ccccc3n2)cc1C  -5.26%
48. O=C(COC(=O)CN1C(=O)C2CCCCC2C1=O)Nc1ccc(F)c(F)c1F (configuration not stated)  -5.29%
49. CCOC(=O)CSc1nc(C)cc2c1C(=O)OC2  -5.37%
50. O=C(Nc1c2c(nc3ccccc13)CCCC2)c1ccccc1Br  -5.44%
51. CCc1sc(C(=O)N2CCN(CC(=O)Nc3cccc(F)c3)CC2)cc1C  -6.06%
52. O=[N+]([O-])c1cccc(Nc2c3ccccc3nc3ccccc23)c1  -6.1%
53. COC(=O)CNS(=O)(=O)c1ccc(OC)cc1  -8.89%
54. O=C(COC(=O)c1ccc(F)cc1)Nc1ccc2c(c1)OCO2  -9.08%
55. N#Cc1cccc(Nc2c3c(nc4ccccc24)CCCC3)c1  -9.75%
56. O=C(Nc1ccc(NC(=O)c2ccccc2F)cc1)c1ccccc1F  -9.75%
57. CC(=O)Nc1ccc(NC(=O)CSc2ncnc3c2cnn3Cc2ccccc2)cc1  -9.78%
58. COc1ccc([N+](=O)[O-])cc1-c1nc2ccccc2nc1-c1ccccc1  -10.3%
59. Cc1cc(NC(=O)CSCC(=O)NC(C)c2ccccc2)no1 (configuration not stated)  -11.9%
60. O=C(CNC(=O)c1ccco1)NNC(=O)c1ccc(Br)cc1  -12.3%
61. COc1ccc(/C=N/Nc2nc3ccccc3o2)cc1OC  -12.6%
62. C/C(N)=C(/C#N)C(=O)COC(=O)CNS(=O)(=O)c1ccc(C)cc1  -12.8%
63. COc1ccc(NC(=O)CSc2nc(C)cs2)cc1  -14.7%
64. COC(=O)C1CCN(C(=O)COC(=O)c2cc(S(=O)(=O)N3CCOCC3)ccc2C)CC1  -15.3%
65. Cc1[nH]c2ccccc2c1/C=N\NC(=O)Cn1nnc(-c2ccccc2)n1  -18.5%
66. CCC(CO)Oc1cc(NC(=O)c2cccc3ccccc23)c2ncn(C(C)C)c2c1 (configuration not stated)  -21.2%
67. CCOc1cc(/C=C(\C#N)c2nc(-c3cccs3)c(NC(C)=O)s2)ccc1O  -22.4%
68. Cc1ccc(S(=O)(=O)N2CCN(C(=O)Cn3c(=O)cnc4ccccc43)CC2)c(C)c1  -23.6%
69. C=CCC1(C(=O)N(C)Cc2ccccc2)CCN(C(=O)OC(C)(C)C)CC1  -25%
70. COc1cc(C(=O)N(C)Cc2cccc(OC)c2OC)ccc1OCC(=O)Nc1cccc(C(F)(F)F)c1  -114%

For `COc1ccc(/C=C2/SC(=O)N(CCCCCC(=O)Nc3ccccc3C(=O)O)C2=S)cc1`, the inhibition was 98.9% (active).
`COC(=O)CNS(=O)(=O)c1ccc(Cc2ccc(S(=O)(=O)NCC(=O)OC)cc2)cc1` was tested, and the inhibition was 99.2% (active).
In the case of `CCOc1cc(-c2nc3cc(C)ccn3c2NCC2CCCO2)ccc1O` (configuration not stated), the inhibition is reported as 99.6% (active).
In the case of `COc1ccccc1C(=O)Nc1nc2nc(-c3ccccc3)cc(=O)n2[nH]1`, the inhibition is reported as 97.8% (active).
With `COc1ccc(NC(=O)CSc2ncnc3[nH]ncc23)cc1` the inhibition was 98.6% (active).
With `COc1ccccc1C(=O)N1CCN=C1SCc1cccnc1` the inhibition was 96.4% (active).
For `COc1cc(/C=N\Nc2nc(-c3cccs3)c(NC(C)=O)s2)ccc1O`, the inhibition was 98.9% (active).
`CCNc1nc(NCC)nc(N/N=C/c2ccc(O)c(OC)c2)n1` was tested, and the inhibition was 99.1% (active).
For `Cc1ccc(N=C2NC(=O)/C(=C/C=C/c3ccco3)S2)cc1C`, the inhibition was 88.6% (active).
`Cc1ccc(N2NC(=O)/C(=C/C=C/c3ccco3)C2=O)cc1C` was tested, and the inhibition was 97.4% (active).
In the case of `COCCNC(=S)N/N=C/c1c(C)[nH]c2ccccc12`, the inhibition is reported as 98% (active).
`CCOC(=O)c1c(-c2cccc(N)c2)cn2ccccc12` was tested, and the inhibition was 99% (active).
With `CCOC(=O)CSC1=N/C(=C/c2ccc(-n3cncn3)cc2)C(=O)N1C(C)=O` the inhibition was 97.6% (active).
With `Cc1nc(-c2ccc([N+](=O)[O-])cc2)c(-c2ccccc2)o1` the inhibition was 97.6% (active).
`CC(=O)Nc1ccc(Nc2c3ccccc3nc3ccccc23)cc1` was tested, and the inhibition was 89.9% (active).
With `Cc1ccc(Nc2c3c(nc4ccccc24)CCC3)cc1` the inhibition was 98.4% (active).
In the case of `C/C(CC(=O)Nc1ccc(N(C)C)cc1)=N\NC(=O)c1ccccc1F`, the inhibition is reported as 87.2% (active).
